Measured values from PubChem BioAssay (NCI).
Compounds without any hit were thinned out: in the full panel of roughly 79,000, 15% have a hit. Values without a mark were called inactive. The source made the active and inactive calls. Cut-off read from the data, not from the text of the source: active = growth inhibition above about 70%; inactive = the rest.

Columns and labels:
[1] = NCI Yeast Anticancer Drug Screen. Data for the rad50 strain (AID 155);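 note: 0% = growth of vehicle-only cultures of the same strain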; conditions: S. cerevisiae rad50 strain growth inhibition, active compounds read high
In short: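 Growth of the mutant yeast was measured after compound exposure and referenced to vehicle-treated cultures.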

[2] = NCI Yeast Anticancer Drug Screen. Data for the mec2-1 strain (AID 157); conditions: S. cerevisiae mec2-1 strain, active compounds read high
In short: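 Mutant yeast (mec2-1) grown with compound; growth inhibition relative to vehicle control reported.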

[3] = NCI Yeast Anticancer Drug Screen. Data for the sgs1 mgt1 strain (AID 161);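 note: 0% = growth of cultures given vehicle only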; conditions: S. cerevisiae sgs1 mgt1 strain, active compounds read high
In short: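 Compounds are added to genetically altered yeast, and growth is compared with cultures given vehicle alone to give percent inhibition.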

[4] = NCI Yeast Anticancer Drug Screen. Data for the cln2 rad14 strain (AID 165);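 note: 0% = growth equal to vehicle treated cultures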; conditions: S. cerevisiae cln2 rad14 strain, active compounds read high
In short: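 Readout is yeast growth inhibition versus vehicle-treated controls, using a strain with cln2 and rad14 alterations exposed to compound.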

[5] = NCI Yeast Anticancer Drug Screen. Data for the bub3 strain (AID 167); conditions: S. cerevisiae bub3 mutant strain, active compounds read high
In short: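 Whole-cell yeast assay. The mutant strain was incubated with compounds, and growth inhibition was determined by comparison with vehicle-treated cells.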

[6] = NCI Yeast Anticancer Drug Screen. Data for the mlh1 rad18 strain (AID 175); conditions: S. cerevisiae mlh1 rad18 strain growth inhibition, active compounds read high
In short: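 Genetically defined yeast (DNA repair-deficient) exposed to compounds; growth inhibition determined relative to vehicle.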

[7] = at 5.0 µM (retest, dose inferred, filed as 0.5)
[8] = at 50.0 µM (retest, dose inferred, filed as 5.0)

| SMILES | growth inhibition [1, 7] | growth inhibition [1, 8] | growth inhibition ([1]; at 50.0 µM) | growth inhibition [2, 7] | growth inhibition [2, 8] | growth inhibition ([2]; at 50.0 µM) | growth inhibition [3, 7] | growth inhibition [3, 8] | growth inhibition ([3]; at 50.0 µM) | growth inhibition [4, 7] | growth inhibition [4, 8] | growth inhibition ([4]; at 50.0 µM) | growth inhibition [5, 7] | growth inhibition [5, 8] | growth inhibition ([5]; at 50.0 µM) | growth inhibition [6, 7] | growth inhibition [6, 8] | growth inhibition ([6]; at 50.0 µM) |
| --- | --- | --- | --- | --- | --- | --- | --- | --- | --- | --- | --- | --- | --- | --- | --- | --- | --- | --- |
| CCCC(c1ccc(O)cc1)c1ccc(O)cc1 | 1% | 98% (active) | 99.5% (active) | -5% | 99% (active) | 99.5% (active) | -1% | 95% (active) | 99.4% (active) | 12% | 96% (active) | 99.2% (active) | 1% | 97% (active) | 99.5% (active) | 0% | 96% (active) | 99.5% (active) |
| CCCCN(CCC(=O)O)c1ccc(/C=C\c2ccnc3ccccc23)cc1 | 8% | 89% (active) | 94.2% (active) | 6% | 89% (active) | 93.5% (active) | 21% | 90% (active) | 95.6% (active) | 15% | 82% (active) | 88.7% (active) | -2% | 68% | 96.3% (active) | 0% | 89% (active) | 93% (active) |
| CCOc1ccccc1NC1=C(Cl)C(=O)c2ccccc2C1=O | 99% (active) | 97% (active) | 23.9% | 99% (active) | 98% (active) | 97.9% (active) | 100% (active) | 98% (active) | 98% (active) | 99% (active) | 98% (active) | 97% (active) | 99% (active) | 97% (active) | 97.8% (active) | 99% (active) | 97% (active) | 96.1% (active) |
| CN(Cc1ccccc1)CC(O)c1cc(-c2ccc(Cl)cc2)nc2ccccc12 (configuration not stated) | -1% | 99% (active) | 98.8% (active) | 2% | 100% (active) | 98.5% (active) | 24% | 100% (active) | 99.2% (active) | 1% | 99% (active) | 98.4% (active) | 7% | 99% (active) | 98% (active) | 10% | 99% (active) | 98.3% (active) |
| CC12CCc3ccccc3C1=Nc1ccccc12 (configuration not stated) | -3% | 78% (active) | 78.7% (active) | 2% | 89% (active) | 73.2% (active) | 8% | 82% (active) | 58.2% | -12% | -20% | -11.1% | 12% | 90% (active) | 88.7% (active) | -3% | 72% (active) | 55.5% |
| CCN1CC(=O)N(C)C1=S | -9% | 5% | 84.7% (active) | -6% | -19% | 71.2% (active) | 8% | -11% | 89% (active) | 20% | 39% | 74.9% (active) | 12% | 18% | 83.8% (active) | -5% | -41% | 79.5% (active) |
| CC(C)NC(=O)O/N=C1\CCC2[C@@H]3CC=C4C[C@@H](OC(=O)NC(C)C)CC[C@]4(C)C3CC[C@]12C (some centres not stated) | 88% (active) | 77% (active) | 83% (active) | 91% (active) | 67% | 83% (active) | 90% (active) | 73% (active) | 92.3% (active) | 95% (active) | 75% (active) | 81.2% (active) | 83% (active) | 72% (active) | 91.2% (active) | 91% (active) | 71% (active) | 92% (active) |
| O=S(=O)(Nc1ccc2c3c(cccc13)C=C2)c1ccccc1 | -1% | 98% (active) | 64.5% | -4% | 94% (active) | 75.2% (active) | -7% | 97% (active) | 79.8% (active) | -9% | 96% (active) | 61.3% | -1% | 98% (active) | 63.4% | -2% | 97% (active) | 92.3% (active) |
| NC(=O)c1ccccc1OC(=O)NCCO | 6% | -3% | 3.2% | -2% | -5% | -1.7% | 3% | 2% | -1.2% | -1% | -7% | 35.8% | -4% | 3% | 1.7% | 0% | 7% | 7.35% |
| CCOc1cnn(-c2ccccc2)c(=O)c1SCc1ccc(Cl)c(Cl)c1 | -4% | 27% | 37.5% | -3% | 56% | 8.95% | 2% | 73% (active) | 65.8% | -11% | 44% | 53.1% | 4% | 82% (active) | 40.3% | -4% | 56% | 32.4% |
| Cc1ccc(S(=O)(=O)N/N=C/c2oc(-c3cccc([N+](=O)[O-])c3)c(-c3cccc([N+](=O)[O-])c3)c2[N+](=O)[O-])cc1 | 56% | 56% | 86.7% (active) | 17% | 17% | 92.7% (active) | 50% | 50% | 92.1% (active) | 27% | 27% | 91.7% (active) | 31% | 31% | 87.9% (active) | 57% | 57% | 89.7% (active) |
| CS(=O)(=O)OCCN(CCOS(C)(=O)=O)c1ccc(C=Nc2ccc3ccccc3c2)c(Cl)c1 | 5% | 22% | 10.4% | -203% | -3% | 23.1% | 3% | 14% | 34% | 11% | -9% | 35.4% | 0% | -9% | 5.85% | 7% | 34% | 66% |
| O=S(=O)(O)c1ccc2c(c1)C1C(C3C2C2(Cl)C(Cl)=C(Cl)C3(Cl)C2(Cl)Cl)C2(Cl)C(Cl)=C(Cl)C1(Cl)C2(Cl)Cl (configuration not stated) | -7% | 80% (active) | 85.9% (active) | -8% | 94% (active) | 89.9% (active) | -19% | 77% (active) | 81% (active) | 34% | 89% (active) | 83.7% (active) | 21% | 91% (active) | 88.6% (active) | 23% | 93% (active) | 84.4% (active) |
| CCN(CC)CCC(=O)/C=C/c1ccc(Cl)c(Cl)c1 | 10% | 97% (active) | 90% (active) | 0% | 99% (active) | 93.1% (active) | 16% | 56% | 92% (active) | 14% | 97% (active) | 90.4% (active) | 10% | 98% (active) | 91.4% (active) | 37% | 98% (active) | 89.3% (active) |
| N#CC(C(=O)C(=O)Nc1cccc(C(F)(F)F)c1)c1ccccc1 (configuration not stated) | -23% | 90% (active) | -23.1% | -12% | 76% (active) | 10.2% | -19% | 75% (active) | 16.6% | -9% | 90% (active) | -20.7% | -10% | 94% (active) | 6.55% | 34% | 83% (active) | 12.7% |
| CC(C)CCCC(C)C1CCC2C3C=CC4=CCCCC4(C)C3CCC12C (configuration not stated) | -18% | 95% (active) | 97.6% (active) | 3% | 98% (active) | 94.8% (active) | -8% | 96% (active) | 8.35% | -5% | 94% (active) | 93% (active) | -4% | 93% (active) | 91.2% (active) | 31% | 98% (active) | 98.1% (active) |
| O=C(N/C(=C\c1ccc(Br)cc1)c1nc2ccccc2[nH]1)c1ccccc1 | 3% | 59% | 73.4% (active) | -17% | 27% | 95.8% (active) | -2% | 60% | 68% | -6% | 41% | 66.9% | 6% | 78% (active) | 88.4% (active) | 2% | 21% | 96.5% (active) |
| COc1c2c3c(ccnc3c3ccccc13)C(=O)N2C | 29% | 84% (active) | 83% (active) | 15% | 72% (active) | 71.3% (active) | 19% | 75% (active) | 77.7% (active) | -3% | 52% | 61% | 0% | 72% (active) | 75.6% (active) | 17% | 76% (active) | 75% (active) |
| CN(N(P(c1ccccc1)c1ccccc1)P(c1ccccc1)c1ccccc1)P(c1ccccc1)c1ccccc1 | -1% | 2% | 88.7% (active) | -5% | 9% | 81.9% (active) | -15% | 2% | 88.2% (active) | 2% | 0% | 64.2% | 1% | -4% | 76.5% (active) | -14% | -17% | 93.2% (active) |
